Assay outcomes (PubChem BioAssay)
Only some compounds are listed: those with a hit (about 1.7% of all), similar ones and a draw of the others.
BJeLR viability: BJeLR cell viability loss | BJeLR (HRASV12) viability, CellTiter-Glo ATP luminescence, 48 h | inhibition, % (no concentration beside the values) | 0.17% of 300,000 active; in the data active = inhibition above about 50%
PrP 5UTR inh: suppresses PrP 5' UTR mRNA reporter expression | cell-based PrP 5' UTR mRNA reporter, plate reader | inhibition, % (no concentration beside the values) | 0.35% of 340,000 active; in the data active = inhibition above about 52%; also: 0 = median of the neutral control wells
PfHsp40 yeast: rescue of PfHsp40-mediated yeast toxicity. S. cerevisiae expressing PfHsp40, growth rescue, ATP luminescence. growth rescue, % at 12.5 µM. 0.68% of 340,000 active; in the data active = growth rescue above about 28%, passing the limit was not always enough;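 also: yeast W303a lacking pdr1 and pdr3 grown in galactose medium; growth measured after three days at 30 °C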
PriA SSB inh: blocks PriA binding to SSB C-terminal tail | AID 1272365 | AlphaScreen SSBct-PriA binding, biotinylated peptide | inhibition, % at 33 µM | 0.6% of 430,000 active; in the data active = inhibition mostly above about 37%, no sharp cut-off; inactive = mostly below about 20%;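 also: plate controls were negative control peptide for no effect and reference peptide for full effect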
PrPC TRFRET: reduces human prion protein on the cell surface. P04156. cell surface PrPC, TR-FRET read-out. inhibition, % at 13.8 µM. 0.43% of 370,000 active; in the data active = inhibition above about 24%; also: 0% = median of the test wells and 100% = reference compound wells
Y pestis TopoI: inhibitors of Yersinia pestis topoisomerase I; Y. pestis Topo-I cleavage product accumulation, plate reader; activity, % at 10 µM; 0.064% of 360,000 active; in the data active = activity above about 50%, passing the limit was not always enough
PrPC confirm: cell surface PrPC inhibition, TR-FRET confirmation; shares compounds with PrPC TRFRET; AID 743200; inhibition, % at 13.8 µM; 65% of 1,500 active; cell surface PrPC level; in the data active = inhibition above about 25%
LD9 cytotox: LD9 cell cytotoxicity, PrPc inhibitor counter-screen | shares compounds with PrPC TRFRET | LD9 cells cytotoxicity, luminescence viability | inhibition, % at 13.8 µM | 29% of 1,500 active | AID 743201; in the data active = inhibition above about 9.5%
* = called active by the depositor; i = inactive; ? = inconclusive; · = no result shown.

SMILES	BJeLR viability	PrP 5UTR inh	PfHsp40 yeast	PriA SSB inh	PrPC TRFRET	Y pestis TopoI	PrPC confirm	LD9 cytotox
Cc1ccc(NC(=O)C(=O)NCCCN2CCCC2=O)cc1F	·	·	·	13.0	·	·	·	·
O=C(NCc1cccc2ccccc12)Nc1ccc2c(c1)CCCN2C(=O)c1ccccc1	·	·	·	-23.0	·	·	·	·
CCOc1ccc(N(C)S(=O)(=O)c2ccc(C)c(C(=O)N3CCN(Cc4ccc5c(c4)OCO5)CC3)c2)cc1	·	-21.5	0.1	3.3	24.8*	20.8	18.6	-1.5
O=C(NN=Cc1cc(Br)ccc1O)c1ccccc1Cl	·	·	·	6.7	·	·	·	·
Cc1c(CNC(=O)Cc2c[nH]c3ccccc23)sc2nc(-c3ccc(F)cc3)cn12	·	·	·	17.0	·	·	·	·
Cc1ccc2c(c1)[C@H]1[C@H](CO2)[C@H](c2ccccc2)[C@]2(C)C(=O)Nc3ccccc3C(=O)N12	·	3.8	0.1	6.0	10.5	7.3	·	·
O=C(CCl)Nc1nc(-c2ccco2)c(-c2ccco2)s1	-3.2	-18.0	3.8	12.2	43.8*	-16.0	31.9*	-4.7
CC(=NNC(=S)N1CC2CCC(CC2)C1)c1cnccn1	·	50.3	-1.2	-11.4	4.1	7.8	·	·
Cc1ccc(O)c(-c2cc(-c3ccccc3[N+](=O)[O-])[nH]n2)c1	-2.2	-40.0	11.7	37.3	-11.3	-6.6	·	·
N#CCc1c(C#N)c(N)nc(N2CCN(S(=O)(=O)c3ccccc3F)CC2)c1C#N	-7.3	-8.6	-0.9	-17.9	31.1*	2.5	10.9	16.4*
CCSc1nnc2ccc(-c3ccc(C)cc3)nn12	-1.8	-13.6	0.7	-19.1	42.3*	17.8	-12.4	-8.3
O=S(=O)(NCC1(c2ccsc2)CCCC1)c1ccccc1	·	·	·	-16.0	·	·	·	·
C(=C\c1cccc(/C=C/c2ccccc2)n1)/c1ccccc1	·	·	·	-25.0	·	·	·	·
CN(C)S(=O)(=O)c1ccc(C(=O)NC[C@H](O)c2ccoc2)cc1	·	·	·	-5.0	·	·	·	·
COc1cccc(OCc2cc(C(=O)N(C)Cc3nc4ccccc4[nH]3)no2)c1	7.1	-71.8	2.4	-9.9	28.5*	21.8	39.1*	2.1
Cn1cc(-c2cccs2)nc1CCNC(=O)[C@@H]1COc2ccccc2O1	·	·	·	3.0	·	·	·	·
CS(=O)(=O)N1N=C(c2ccccc2)CC1c1ccc2nccnc2c1 (stereo not given)	3.5	-8.1	1.9	-6.6	2.9	-1.9	·	·
Oc1ccc(/C=N/Nc2nccnc2Cl)c(O)c1	68.0*	-1.1	8.4	·	24.7*	2.5	33.2*	23.9*
NC(Cc1ccc(Cl)cc1)c1csc(Nc2nccc(C(F)(F)F)n2)n1 (stereo not given)	·	·	·	·	-6.1	-12.6	·	·
BrC(=C\c1ccccc1)/C=N/n1cnnc1	19.3	-16.7	0.6	i	34.4*	6.1	3.8	37.3*
C=C1[C@@H](C)C2[C@H](Cc3ccccc3)NC(=O)[C@]23[C@H](OC(C)=O)/C=C/[C@@](C)(O)C(=O)[C@@H](C)C/C=C/[C@H]3[C@@H]1O (stereo not given in full)	·	·	·	·	43.4*	·	37.8*	1.8
O=C(/C=C/c1ccc(-c2ccccc2)cc1)NCc1cccnc1	-11.2	-31.6	1.1	-7.6	-12.8	44.1	·	·
CCOc1ccc(C(=O)N/N=C/c2cccc3cccnc23)cc1	7.5	3.5	0.3	·	24.9*	-1.0	23.7	4.2
O=C(CN1CCN(Cc2nc(-c3cccs3)cs2)CC1)NCc1ccc(F)cc1	·	·	·	4.0	·	·	·	·
N#Cc1ccc(S(=O)(=O)NC2CCC(Oc3ncccn3)CC2)cc1 (stereo not given)	·	·	·	-18.0	·	·	·	·
SMILES	BJeLR viability	PrP 5UTR inh	PfHsp40 yeast	PriA SSB inh	PrPC TRFRET	Y pestis TopoI	PrPC confirm	LD9 cytotox
O=C(Cc1cccs1)NCc1nnnn1C1CCCCC1	·	·	·	4.0	·	·	·	·
CC(=O)c1ccc(OCc2cc(C(=O)N(C)Cc3ncc(C)[nH]3)no2)cc1	-7.2	-18.0	-1.2	-6.3	-1.0	-5.2	·	·
Cc1ccc(N(C(=O)c2snc(C(N)=O)c2N)C(C(=O)NCCC(C)C)c2ccco2)cc1 (stereo not given)	2.0	-1.9	1.9	-2.1	26.8*	?	33.7*	2.0
COc1cc(-c2cc(=O)c3ccc(O)cc3o2)cc(OC)c1OC	·	·	·	·	-5.5	-4.2	·	·
CN1C[C@@H](NC(=O)Cc2cccc3ccccc23)CC1=O	·	·	·	-15.0	·	·	·	·
COC(=O)CSc1nc(-c2ccccc2)nc2ccccc12	-0.8	-16.4	0.1	-84.5	105.8*	16.1	112.8*	-6.6
COC(=O)/C=C/S(=O)(=O)c1ccc(NC(C)=O)cc1	0.3	-4.5	4.9	-16.4	76.7*	-2.3	-1.1	93.8*
COC1=C(Nc2ccccc2)C(=O)c2ccccc2C1=O	2.2	-43.1	-1.5	116.9	2.0	0.5	·	·
COc1ccc2c(c1)C(=O)N1[C@H]3c4cc(C)ccc4OC[C@@H]3[C@H](c3ccccc3)[C@]1(C)C(=O)N2	·	-15.1	2.7	6.4	33.7*	16.5	23.4	-5.8
O=C(N/N=C/c1ccccc1)c1cc(-c2ccc3c(c2)OCO3)n[nH]1	-7.8	-19.5	0.7	·	-2.7	0.8	·	·
NC(Cc1ccc(F)cc1)c1csc(Nc2ncccn2)n1 (stereo not given)	·	·	·	·	59.4*	-3.1	55.5*	22.8*
COc1cccc2sc3cc(NCc4ccc5c(c4)OCO5)ccc3c(=O)c12	·	-19.9	3.3	-2.8	94.5*	15.4	139.3*	-3.3
O=C(Nc1nnc(C2=COCCO2)o1)c1ccco1	·	·	·	0.0	·	·	·	·
Cc1nc(N2CCN(Cc3ccc4c(c3)OCO4)CC2)c2oc3ccccc3c2n1	·	-10.4	0.3	6.1	47.5*	24.4	10.9	15.1*
COc1cc(NC(=O)CSc2ccc(NC(C)=O)nn2)cc(OC)c1	·	·	·	-13.0	·	·	·	·
COc1ccc(CC(N)c2csc(Nc3ncccn3)n2)cc1 (stereo not given)	·	·	·	·	37.9*	0.7	37.5*	2.9
CCCCCCCn1c2c(c(=N)c3ccccc31)CCC2	15.8	-28.1	0.2	-3.7	29.9*	36.0	31.1*	15.5*
c1ccc(Cn2nnnc2C(c2cccs2)N2CCCCCC2)cc1 (stereo not given)	6.7	-26.7	1.2	-31.0	28.5*	7.7	21.7	1.2
CCOC(=O)c1c(N=Cc2cccc(C)c2O)sc2c1CCN(C)C2	·	·	·	31.8	·	·	·	·
COc1ccccc1Cn1c(=S)[nH]c2ccccc2c1=O	-2.0	3.1	-0.6	-6.6	61.6*	-0.1	89.6*	-0.6
Cc1ccc2c(c1)[C@H]1[C@H](CO2)[C@H](c2ccccc2)[C@]2(C)C(=O)Nc3ccc(Cl)cc3C(=O)N12	·	2.4	-0.7	7.1	24.8*	7.2	14.2	-7.3
COCCCn1c(SCc2ccc(OC)cc2)nc2cc(OC)c(OC)cc2c1=N	-15.0	-13.5	-0.6	-0.5	119.1*	7.9	5.5	6.7
O=S(=O)(c1ccc2c(c1)OCCO2)N1CCN(Cc2nc(-c3cccs3)cs2)CC1	·	·	·	8.0	·	·	·	·
O=C(NNc1ccccc1)OCc1ccccc1	·	·	·	·	24.5*	-0.4	17.7	-7.3
